# Reference: PubChem BioAssay AID602123 (The Scripps Research Institute Molecular Screening Center, 2011)
# Out of some 360,000 compounds screened, about 1,500 (0.42%) were called active. No stated cut-off is given here; in the data, active means inhibition above about 13% (passing the limit was not always enough); inactive means the rest. The entries come from a sample that favours actives as a whole.
# Molecular target: Lon protease (Escherichia coli (strain K12)) (UniProt P0A9M0)
# Experiment: inhibitors of E. coli Lon protease, primary screen, biochemical, fluorescence polarization (AID 602123);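 further: 0% = enzyme with probe and DMSO and 100% = no enzyme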
# Details: purified E. coli Lon protease, at 7.94 µM, hits give high values
# Sequence of Lon protease (Escherichia coli (strain K12)) (P0A9M0 whole entry, looked up): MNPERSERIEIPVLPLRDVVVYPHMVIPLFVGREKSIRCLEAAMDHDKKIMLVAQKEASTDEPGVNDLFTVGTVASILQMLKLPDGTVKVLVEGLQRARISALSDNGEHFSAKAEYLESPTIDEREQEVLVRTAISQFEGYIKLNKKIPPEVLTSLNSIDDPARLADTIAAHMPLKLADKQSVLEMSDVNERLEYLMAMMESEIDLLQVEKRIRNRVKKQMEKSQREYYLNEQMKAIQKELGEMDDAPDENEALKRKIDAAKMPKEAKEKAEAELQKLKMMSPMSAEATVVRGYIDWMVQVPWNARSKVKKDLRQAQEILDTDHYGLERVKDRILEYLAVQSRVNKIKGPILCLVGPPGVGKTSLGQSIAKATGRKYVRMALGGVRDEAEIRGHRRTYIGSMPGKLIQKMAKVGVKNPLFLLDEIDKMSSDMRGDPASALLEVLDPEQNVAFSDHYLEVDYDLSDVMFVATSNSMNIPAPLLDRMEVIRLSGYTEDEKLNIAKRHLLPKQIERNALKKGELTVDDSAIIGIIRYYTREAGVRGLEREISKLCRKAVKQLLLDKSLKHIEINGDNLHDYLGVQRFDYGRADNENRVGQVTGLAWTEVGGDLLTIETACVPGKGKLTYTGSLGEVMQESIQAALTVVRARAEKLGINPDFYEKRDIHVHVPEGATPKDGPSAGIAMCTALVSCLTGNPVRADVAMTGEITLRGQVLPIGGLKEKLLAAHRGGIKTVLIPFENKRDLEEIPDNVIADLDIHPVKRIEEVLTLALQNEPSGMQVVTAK
row,SMILES,inhibition
1,Cc1cc(-c2nnc(CCC(=O)NC(c3ccccc3)c3ccccc3)o2)no1,5.3% (inactive)
2,COc1ccc(N2CCN(S(=O)(=O)CCNC(=O)C34CC5CC(CC(C5)C3)C4)CC2)cc1,-6.65% (inactive)
3,O=S(=O)(NC1CCCCC1N1CCN(c2ccccc2F)CC1)c1ccccc1 (configuration not stated),-9.13% (inactive)
4,CC(C)Oc1ccccc1C(=O)NC(CO)C(=O)O (configuration not stated),-0.19% (inactive)
5,O=C(COC(=O)CNC(=O)C1CCCCC1)Nc1cccc(F)c1,-17.9% (inactive)
6,Cc1cc(C)n(Cc2cnc(N3CCOCC3)s2)n1,-9.37% (inactive)
7,Cc1c(/C=N/N2C(=O)C3C4C=CC(C4)C3C2=O)c2ccccc2n1C (configuration not stated),0.26% (inactive)
8,O=S(=O)(NCc1ccccn1)c1ccc(Br)s1,-5.95% (inactive)
9,Cc1cc(NC(=O)C(C)N2C(=O)c3ccccc3S2(=O)=O)no1 (configuration not stated),-0.19% (inactive)
10,COc1ccc(OC)c(NC(=O)Cc2cccs2)c1,32.4% (active)
11,Cc1ccccc1Nc1nc(N)nc(CN2CCN(c3ccccn3)CC2)n1,16.7% (active)
12,O=C1c2ccccc2C(=O)c2c1cccc2N1CCN(CCO)CC1,17.6% (active)
13,CCN(CC(=O)NCc1cccs1)C(=O)c1ccccc1F,-7.98% (inactive)
14,O=C1CCN(CCCc2ccccc2)CCN1CCO,1.45% (inactive)
15,CC(C)C(=O)Nc1nnc(Sc2ccc(N(C)C)cc2)s1,-6.47% (inactive)
16,Oc1ccc(N2CCN(C(=S)NCc3ccccc3)CC2)cc1,4.95% (inactive)
17,CC(C)c1ccc(S(=O)(=O)N2CCN(C(C)C(=O)NC3CCCC3)CC2)cc1 (configuration not stated),8.04% (inactive)
18,COc1cccc(NC(=O)N2C3CCCC2CC(NC(C)=O)C3)c1 (configuration not stated),-2.6% (inactive)
19,NC(=O)C1CCCN(CC(=O)N2CCN(c3ccccc3)CC2)C1 (configuration not stated),-1.63% (inactive)
20,CCCN(CCC)C(=O)C1c2ccccc2Oc2ccccc21,151% (active)
21,CCCn1c(SCC(=O)Nc2c(C)cccc2C)nnc1C(C)C,14.6% (active)
22,c1ccc(Cc2c(-c3ccco3)nc3c4ccccc4ccn23)cc1,-7.97% (inactive)
23,COc1ccc(C(CC(=O)c2ccccc2)S(=O)(=O)c2ccccc2)cc1 (configuration not stated),-2.33% (inactive)

row,SMILES,inhibition
1,CCOCCN(C=O)c1cccc(OC)c1,32.6% (active)
2,COc1ccc(C(=O)NCc2nnc(SCCOc3ccccc3)n2C)cc1,19.3% (active)
3,O=S1(=O)CC(N2CCN(CCO)CC2)CN1Cc1cn(Cc2ccc(Cl)cc2)nn1 (configuration not stated),-4.7% (inactive)
4,Cc1cccc(C)c1N1CCN(S(=O)(=O)N2CCCCC2)CC1,2.21% (inactive)
5,COc1cc(C(=O)NCc2ccc3c(c2)cc(C)n3C)cc(OC)c1OC,24.5% (active)
6,CCN(CC)C(=O)CSc1nnc(-c2ccc(S(=O)(=O)NCc3ccccc3Cl)cc2)o1,11.8% (inactive)
7,CC1=NN(C(=O)CCCc2ccccc2)C(O)(C(F)(F)F)C1 (configuration not stated),-1.58% (inactive)
8,Nc1cc(=O)n(Cc2ccccc2)c(=O)n1Cc1ccccc1,-0.35% (inactive)
9,COc1ccc(Nc2ccc([N+](=O)[O-])cn2)cn1,20.9% (active)
10,CCOCCOCCC(C(=O)O)P(=O)(c1ccccc1)c1ccccc1 (configuration not stated),1.28% (inactive)
11,CC(C)c1nc2sc3c(c2c(=O)n1N)CC(C)(C)OC3,-4.29% (inactive)
12,CC1CN(Cc2nc3c(c(=O)n(C)c(=O)n3C)n2Cc2cccc(Cl)c2)CC(C)O1 (configuration not stated),-2.4% (inactive)
13,Cc1cc(Br)ccc1NC(=O)CCCOc1cc(=O)n(C)c2ccccc12,-8.57% (inactive)
14,CCOC(=O)CC(NC(=O)C1c2ccccc2Oc2ccccc21)c1ccc(C)cc1 (configuration not stated),-23.2% (inactive)
15,Clc1ccccc1CSc1nnc(-c2ccco2)c(-c2ccco2)n1,41.5% (active)
16,CCCCC(O)(CCCC)C(=O)NN(C(=O)CCl)c1ccccc1,-2.85% (inactive)
17,N#CC1=C(N)Oc2cc(O)ccc2C1C1CCCCC1 (configuration not stated),-1.88% (inactive)
18,CCN(CC)Cc1c(C(=O)N/N=C/c2cccc(OCc3ccc(F)cc3)c2)nnn1-c1nonc1N,5.3% (inactive)
19,COc1nc(N(C)C)nc(N2CC(=O)N(CCNS(=O)(=O)c3ccc(C)cc3)C2=N)n1,-0.47% (inactive)
20,CCOc1ccc(CCN2C(=S)N([C@@H](CC(C)C)CN3CCC[C@@H]3CN3C(=S)NC[C@@H]3Cc3ccc(O)cc3)C[C@@H]2Cc2ccc(O)cc2)cc1,1.84% (inactive)
21,C[C@@H]1CN([C@H](C)CO)C(=O)CCCn2nncc2CO[C@@H]1CN(C)C(=O)OCc1ccccc1,-12.2% (inactive)
22,Cc1cc(Br)ccc1NC(=O)CN(C)C(=O)CN1C(=O)NC2(CCCC2)C1=O,-8.08% (inactive)
23,O=C(CSCc1ccc([N+](=O)[O-])cc1)Nc1cccc(C(=O)Nc2ccccc2C(=O)O)c1,-7.21% (inactive)

row,SMILES,inhibition
1,CC1CC(=S)Nc2ccccc2N1Cc1ccccc1 (configuration not stated),6.5% (inactive)
2,Cc1cccc(C)c1N1CCN(S(=O)(=O)N2CCOCC2)CC1,21.5% (active)
3,O=C(Nc1ccc(F)c(Cl)c1)C1CCN(S(=O)(=O)c2cccnc2)CC1,1.53% (inactive)
4,COc1ccc(C)cc1NC(=O)CNCc1cccs1,5.01% (inactive)
5,c1ccc(-c2ccc3c(c2)NC(C2Nc4cc(-c5ccccc5)ccc4O2)O3)cc1 (configuration not stated),-3.71% (inactive)
6,C/C(CC(=O)Nc1ccc(Cl)cc1)=N\NC(=O)C(=O)NCCO,-5.9% (inactive)
7,COc1ccc(CC(=O)NCc2nnc(SCC(=O)Nc3nccs3)n2C)cc1,-1.92% (inactive)
8,O=S(=O)(N1CCOCC1)N1CCN(c2ccccc2F)CC1,3.92% (inactive)
9,COc1cc2cc(CN(CCN3CCCC3)C(=O)Nc3ccccc3Cl)c(=O)[nH]c2cc1OC,-12.8% (inactive)
10,CCCCCCSc1nsc(N)n1,-2.31% (inactive)
11,COc1ccc(CC(=O)Nc2ccc(-c3nnc(-c4ccccc4)o3)cc2)cc1,27.1% (active)
12,COc1ccc(S(=O)(=O)N2CCCCC2c2cc(C(=O)NCc3ccc(F)cc3)no2)cc1 (configuration not stated),-3.9% (inactive)
13,CC(=O)CC[C@@H](C)O[C@@H]1OC(C)[C@H](O)CC1O (some centres not stated),1.06% (inactive)
14,COc1ccc(OC)c(NC(=O)N[C@H](Cc2ccccc2)C(=O)NN)c1,-10.1% (inactive)
15,Brc1ccc(C2=CC(c3ccco3)n3ncnc3N2)cc1 (configuration not stated),189% (active)
16,COc1ccc(S(=O)(=O)N2CCOCC2)cc1NC(=O)Cc1c(F)cccc1Cl,20.4% (active)
17,Cn1cc(CCC(=O)NC2CC2)c2ccccc21,0.25% (inactive)
18,Cc1ccc(OCC(=O)Nc2cccc3c2CCCC3)cc1C,-1.11% (inactive)
19,COC(=O)c1ccc2nc(-c3ccc(F)cc3)c(Cc3ccc(C)cc3)n2c1,-5.56% (inactive)
20,CCc1cc2c(=O)c(-c3nc4ccccc4n3C)c(CCCC(=O)O)oc2cc1OC(=O)C(C)(C)C,-5.21% (inactive)
21,CCn1c(CC(=O)Nc2ccc(C)cc2)nnc1SCC(=O)Nc1nc(C)cs1,0.33% (inactive)
22,CCS(=O)(=O)N1CCCC(C(=O)NCCCN(C)Cc2ccccc2)C1 (configuration not stated),0.57% (inactive)
23,COc1ccc(C)cc1NC(=O)CCS(=O)(=O)c1cccc2nonc12,-0.09% (inactive)

row,SMILES,inhibition
1,COc1ccc(-c2nc(CS(=O)CC(=O)NCc3ccccn3)c(C)o2)cc1 (configuration not stated),21.2% (active)
2,CCc1ccc(CN2C(=O)c3ccccc3C2C(=O)NCC2CCCO2)cc1 (configuration not stated),-0.17% (inactive)
3,CCOC(=O)C(=CNNc1ccsc1C(=O)OC)C(=O)OCC,-2.58% (inactive)
4,COc1ccc(N(CC(=O)NC2CCCC2)C(=O)CS(=O)CC(=O)Nc2ccc3c(c2)OCO3)cc1 (configuration not stated),0.46% (inactive)
5,Cc1ccc(S(=O)(=O)N2CCC(C(=O)NCCC3=CCCCC3)CC2)cc1C,2.33% (inactive)
6,COCCn1c(SCC(=O)Nc2nc(C)cs2)nnc1C(C)C,6.46% (inactive)
7,CCc1ccc(NC(=O)C(=O)N/N=C(\C)CC(=O)NCCOC)cc1,28.6% (active)
8,c1ccc(CSc2nnc(-c3ccco3)c(-c3ccco3)n2)cc1,86.1% (active)
9,COc1ccc(-c2ocnc2C(=O)Nc2ccc3c(c2)CCC3)cc1,11.4% (inactive)
10,CCNC(=S)N1CCN(S(=O)(=O)c2ccc(Cl)s2)CC1,3.82% (inactive)
11,CNc1cnc(-c2cc(OC)c(OC)c(OC)c2)cn1,1.98% (inactive)
12,O=C(COC(=O)CNS(=O)(=O)c1ccccc1)NC12CC3CC(CC(C3)C1)C2,-4.78% (inactive)
13,CC1CC(C)CN(c2ccc(S(=O)(=O)N3CCOCC3)cc2)C1 (configuration not stated),4.68% (inactive)
14,C=CCn1c(=S)sc2c(=O)[nH]c(C)nc21,5.17% (inactive)
15,CC(C)(C)NC(=O)NC(=O)COC(=O)C1c2ccccc2Oc2ccccc21,7.11% (inactive)
16,CCCn1c(SCC(=O)c2ccc3c(c2)OCCO3)nnc1C(C)C,3.55% (inactive)
17,COc1ccc(S(=O)(=O)N2CCOCC2)cc1NC(=O)COc1ccccc1,-17.8% (inactive)
18,CCOCC(=O)NCc1ccc2c(c1)cc(C)n2C,13.8% (inactive)
19,CN(C)Cc1c(C(=O)N/N=C/c2ccccc2OCc2ccc(F)cc2)nnn1-c1nonc1N,18.9% (active)
20,COc1cc(CNCc2ccc3c(c2)OCO3)c([N+](=O)[O-])cc1OC,-8.35% (inactive)
21,CC1(C)OC(=O)C(=CNC(CO)C(=O)O)C(=O)O1 (configuration not stated),17.8% (active)
22,Cc1cccn2c(CNCC(C)Oc3cccnc3)c(C(=O)N3CCOCC3)nc12 (configuration not stated),-6.22% (inactive)
23,COc1ccc(CCNC(=O)Nc2ccc3c(c2)c(=O)n(C)n3C)cc1OC,7.25% (inactive)
